Experimental data as given in PubChem BioAssay AID1053173 (Broad Institute, 2014).
Among all 1,500 compounds or so, about 390 (26%) were called active. How the calls were made is not given here. Not all results are given here. Measured potencies and affinities stand elsewhere.

Molecular target: Histone-lysine N-methyltransferase NSD2 (Homo sapiens) (UniProt O96028)
Test: NSD2 methyltransferase inhibitors, dose response, biochemical, AlphaScreen, cherry-picked samples (AID 1053173);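 further: 0% = neutral control wells and -100% = positive control wells on each plate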
Details: NSD2 H4 peptide methylation, 120 min; series mostly up to 10 µM; activity change, negative = inhibition: at the top concentration

Chain of Histone-lysine N-methyltransferase NSD2 (Homo sapiens) (O96028 whole entry, looked up): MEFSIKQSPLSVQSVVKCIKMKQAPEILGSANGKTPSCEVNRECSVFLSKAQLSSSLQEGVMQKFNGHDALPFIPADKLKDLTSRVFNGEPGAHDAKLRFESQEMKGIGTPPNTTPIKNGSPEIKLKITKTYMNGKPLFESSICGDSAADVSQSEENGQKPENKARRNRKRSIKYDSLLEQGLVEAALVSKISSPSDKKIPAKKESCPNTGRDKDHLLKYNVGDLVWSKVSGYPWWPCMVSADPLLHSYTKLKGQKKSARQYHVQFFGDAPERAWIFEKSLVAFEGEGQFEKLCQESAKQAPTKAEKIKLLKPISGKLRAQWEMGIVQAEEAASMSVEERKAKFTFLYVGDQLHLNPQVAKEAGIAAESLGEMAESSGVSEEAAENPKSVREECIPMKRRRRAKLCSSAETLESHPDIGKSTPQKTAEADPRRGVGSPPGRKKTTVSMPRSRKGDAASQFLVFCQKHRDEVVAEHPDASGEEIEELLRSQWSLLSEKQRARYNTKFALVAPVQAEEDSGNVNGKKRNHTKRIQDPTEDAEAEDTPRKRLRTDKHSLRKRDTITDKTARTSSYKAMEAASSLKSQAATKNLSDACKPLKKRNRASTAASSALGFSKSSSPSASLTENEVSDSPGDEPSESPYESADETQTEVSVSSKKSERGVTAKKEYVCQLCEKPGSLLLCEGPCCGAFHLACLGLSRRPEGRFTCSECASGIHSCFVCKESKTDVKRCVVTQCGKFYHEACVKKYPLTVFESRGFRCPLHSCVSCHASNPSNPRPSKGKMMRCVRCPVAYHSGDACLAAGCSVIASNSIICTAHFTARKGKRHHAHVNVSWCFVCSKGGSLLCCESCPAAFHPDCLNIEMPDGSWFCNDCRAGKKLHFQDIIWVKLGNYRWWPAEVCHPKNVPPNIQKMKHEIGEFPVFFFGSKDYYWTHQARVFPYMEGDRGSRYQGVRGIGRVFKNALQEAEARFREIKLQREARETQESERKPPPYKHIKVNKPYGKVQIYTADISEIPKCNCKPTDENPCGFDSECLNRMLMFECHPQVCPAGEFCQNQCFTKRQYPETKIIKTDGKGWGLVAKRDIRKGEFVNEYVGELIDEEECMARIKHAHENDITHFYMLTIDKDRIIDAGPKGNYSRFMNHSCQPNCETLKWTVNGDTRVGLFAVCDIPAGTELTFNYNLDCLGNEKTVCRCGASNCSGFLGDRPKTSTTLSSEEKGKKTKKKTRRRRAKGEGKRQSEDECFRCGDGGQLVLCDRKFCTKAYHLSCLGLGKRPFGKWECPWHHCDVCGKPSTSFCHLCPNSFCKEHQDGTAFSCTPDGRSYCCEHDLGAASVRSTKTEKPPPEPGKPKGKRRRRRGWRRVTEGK

Activity change, negative = inhibition, inactive:
Cc1cccc(Nc2nc(NCc3ccco3)nc(N)c2[N+](=O)[O-])c1 -4.37%
CC1=CCC2C(=O)N(c3cccc(C(=O)N(C)C4CCCCC4)c3)C(=O)C2C1 (stereo unspecified) 0.384%
CCN(CC)CCOc1ccc(C=NNc2nc3c([nH]2)c(=O)n(C)c(=O)n3C)cc1 -11.9%
COc1ccc(CNC(=O)c2nnn(-c3cccc(C(F)(F)F)c3)c2N)cc1 4.73%
CC(=O)Nc1ccc(C(=O)OCC(=O)/C(C#N)=C(\C)N)cc1 -2.9%
O=C(Nc1nccs1)c1ccc2nccnc2c1 -5.53%
CC1CCCCC1NC(=O)COC(=O)c1ccc2c(=O)n3c(nc2c1)CCC3 (stereo unspecified) -1.1%
Cc1ccc(NC(=O)CCN2CCN(C/C=C/c3ccccc3)CC2)cc1C -7.29%
CCCCOc1ccc(-c2ncc(N)cn2)cc1 7.56%
O=C(O)CC1S/C(=N/N=C/c2ccc(-c3ccc(Cl)cc3[N+](=O)[O-])o2)NC1=O (stereo unspecified) -8.04%
COc1ccccc1OCC(=O)Nc1ccccc1C(=O)N1CCCC1 -4.11%
COc1ccccc1NC(=O)c1ccc(-n2cccn2)nc1 -1.08%
CC12CC3(C)CC(C)(C1)CC(C(=O)NC1=NCCS1)(C2)C3 2.75%
Cc1oc(-c2cccs2)nc1CN1CCN(C2CCCC2)C(CCO)C1 (stereo unspecified) -3.19%
COC(=O)c1nn(C)c(=O)[nH]c1=O 1.85%
CC(=O)c1c(C)[nH]c(C(=O)CSc2nnc(-c3ccco3)n2Cc2ccccc2)c1C 3.53%
CC1=NN(c2ccc(S(=O)(=O)O)cc2Cl)C(=O)C1 4.11%
CCCCN(C)C(=O)C1CCN(Cc2cccc(OCc3ccccc3)c2)CC1 -1.82%
O=C(NCc1ccc(F)cc1)C1CCCN1S(=O)(=O)c1ccccc1C(F)(F)F (stereo unspecified) 4.09%
CCN1CCCC1CNC(=O)c1ccc2c(c1)N(Cc1cccc(Cl)c1)C(=O)c1ccccc1S2(=O)=O (stereo unspecified) -7.05%
COC(=O)c1sc(S(=O)(=O)Nc2ccc(C)c(C)c2)c(C(=O)OC)c1C -4.84%
COc1cc2c(oc(=O)c3cc(C)cc(OC)c32)c2c(C3OC(C)C(O)C(C)(O)C3O)ccc(O)c12 (stereo unspecified) -1.96%
COc1cccc(C2c3c(oc4ccccc4c3=O)C(=O)N2CCCN(C)C)c1OC (stereo unspecified) -0.912%
Cc1[nH][nH]c(=O)c1C(c1ccc2c(c1)OCO2)c1c(C)[nH][nH]c1=O -2.41%
Cc1cccc(C)c1NC(=S)N(CCCN1CCN(C)CC1)Cc1cccs1 -1.78%
O=C(Cc1ccc(Br)cc1)Nc1ncc([N+](=O)[O-])s1 -2.73%
O=C(COC(=O)c1ccc([N+](=O)[O-])s1)Nc1ccccc1 -2.69%
Cc1ccc2[nH]c3c(c2c1)CN(C(=O)CN(C)CC1OCCO1)CC3 -1.22%
CN1CCCCCC1=Nc1ccc([N+](=O)[O-])cc1 -6.03%
N#Cc1ccc(CSc2ncccn2)cc1 -3.28%
COc1ccc2ccccc2c1C1CC(=O)N2CN(C)CSC2=C1C#N (stereo unspecified) -2.35%
Cc1cccc(C(=O)Nc2cccc(-c3cnc4ccccc4n3)c2)c1 0.722%
C/C(=N\O)C(C)Oc1ccc(Cl)cc1 (stereo unspecified) -0.765%
NC(=O)c1oc2ccc(Cl)cc2c1N 2.14%
CCc1ccc(N2CN=c3s/c(=C\c4ccccc4)c(=O)n3C2)cc1 -0.972%
CCN1CCN(Cc2nc(N)nc(Nc3ccc(C)c(C)c3)n2)CC1 -4.72%
CSc1nnc2c(n1)OC=Nc1ccccc1-2 -1.34%
COc1ccc(C2N(C(=O)C(F)(F)F)C(C)CN2S(=O)(=O)c2ccc(C)cc2)cc1 (stereo unspecified) 3.6%
Nc1ccc(N(CCO)CCO)cc1 -10.2%
O=C(CSCC(=O)N1CCOCC1)Nc1nc(-c2ccccc2)cs1 3.11%
Cc1cccc(NC(=O)CCN2CCCCC2)c1 2.22%
O=C(OC(C(=O)NC1CCCCC1)c1ccccn1)c1cccs1 (stereo unspecified) 2.7%
C/C(NCCc1ccccc1)=C1/CCOC1=O 3.57%
COC(=O)c1ccc(/C=N/N2CCN(Cc3ccccc3)CC2)cc1 -6.96%
CCCCCCCCn1cnc2c(N)c(C)c(C)cc21 -2.93%
Cc1cc(Cl)cc(Br)c1OCCCN1C(=O)NC(C)(C)C1=O 0.235%
CC(=O)C1=C(O)C(=O)N(Cc2cccnc2)C1c1ccccc1 (stereo unspecified) 1.51%
Cc1ccc(OCc2cnc(Cl)s2)c(C)c1 5.09%
CC(=O)N=Cc1c(C)c(C#N)c(=O)n(C)c1O -1.78%
Oc1cccc(NC(=S)N=Nc2c(O)[nH]c3ccc(Br)cc23)c1 -7.09%
CCOc1ccc2nc(SCC(=O)NCc3ccco3)sc2c1 4.48%
N#Cc1c(NC(=O)c2ccncc2)sc2c1CCC2 -9.64%
COC(=O)N/N=C1/C/C(=N\NC(=O)OC)c2ccccc21 -6.25%
COc1cc(OC)nc(NC2OC(=O)c3ccccc32)n1 (stereo unspecified) 1.18%
CC(CS(=O)(=O)c1ccc2c(c1)NC(=O)CS2)C(=O)NCc1ccccc1Cl (stereo unspecified) -10.3%
Cc1cccc(/C=N/NC(=O)C(C)Nc2cccc3ccccc23)n1 (stereo unspecified) -8.21%
CC(Nc1cccc2ccccc12)C(=O)N/N=C/c1ccccn1 (stereo unspecified) -4.45%
Cc1ccc(Cl)cc1NC(=O)C[n+]1ccc(Cc2ccc([N+](=O)[O-])cc2)cc1 -11.1%
O=C(CSc1nnc(-c2ccccc2O)o1)NC1CCCCC1 -3.18%
O=C(O)CN1C(=O)/C(=C\c2cccc(OCc3ccc(F)cc3)c2)SC1=S -11.4%
Cc1cccc(C)c1NC(=O)c1c[nH]c2ccccc12 1.49%
O=C1/C(=C/c2ccccc2)CN(C(=O)CCN2CCOCC2)C/C1=C\c1ccccc1 -3.75%
O=Cc1ccc(OC(=O)C2CC(=O)N(c3ccc(F)cc3)C2)cc1 (stereo unspecified) 1.57%
Cc1ccc(NC(=O)C[n+]2ccn(C3=C([O-])c4ccccc4C3=O)c2)cc1 -3.33%
Cc1c(C(=O)NC(C)C)oc2c1-c1[nH]ncc1CC2 0.875%
O=C(Nc1nnc(SCc2ccc(F)cc2)s1)c1ccccn1 -3.31%
c1ccc(CN2CCN(c3nc(-c4ccccc4)nc(-n4ccnc4)n3)CC2)cc1 -6.94%
O=C1NC(NS(=O)(=O)c2ccccc2)(C(F)(F)F)C(=O)N1c1cccc(Cl)c1 (stereo unspecified) 2.53%
CC(C)Sc1nnc([C@H](Cc2c[nH]c3ccccc23)NC(=O)OC(C)(C)C)o1 -0.557%
O=[N+]([O-])c1cccc(NC(=S)N2CCOCC2)c1 -0.806%
CCOC(=O)c1cc(S(=O)(=O)Nc2ccc(OC)cc2OC)cn1C -1.2%
NS(=O)(=O)c1ccc(CNC(=O)CCCSc2ccccc2)cc1 -3.02%
O=S(=O)(Nc1cc(Sc2cccc3cccnc23)c(O)c2ccccc12)c1ccccc1 -6.01%
Cc1cc(C)nc(NS(=O)(=O)c2ccc(NC(=O)c3ccccc3Br)cc2)n1 -0.118%
CCNC(=O)Cc1ccc(NS(=O)(=O)c2ccc(F)cc2)cc1 -0.17%
O=C1NC2=C(CCc3ccccc32)C(c2ccccc2)N1 (stereo unspecified) 6.24%
Cc1cccn2c(=O)c3cc(C(=O)NCCCn4ccnc4)n(C)c3nc12 1.31%
CCOc1cc(C(=O)NCC(=O)N2CCC3(CC2)NCCc2[nH]cnc23)cc(OCC)c1OCC -3.91%
O=[N+]([O-])c1ccc(N/N=C/c2cccs2)nc1 5.01%
CCOc1ccc(N)cc1OC -2.03%
CCN(CC)CCNC(=O)c1cccc(NC(=O)C(=O)c2cc(Br)ccc2NC(C)=O)c1 -7.78%
O=C(/C=C/c1ccc(Cl)cc1Cl)NCc1ccco1 -1.67%
CC1Cc2ccccc2N1C(=O)COc1cccc(-n2cnnn2)c1 (stereo unspecified) -1.63%
COc1ccc(CNC(=O)CN(c2ccc(C)cc2)S(=O)(=O)c2c(C)noc2C)cc1 1.5%
Cc1cc(F)c(F)c(C(=O)N2C(C)CCCC2C)c1Cl (stereo unspecified) 2.63%
CC1(C)Cc2cccc(OCC(=O)O)c2O1 6.66%
Cc1cc(=O)n(-c2ccc3ccccc3n2)[nH]1 -0.761%
COc1ccc2nc(NC(=O)CS(=O)(=O)c3ccc(C)cc3)sc2c1 2.31%
COc1ccc(N2C(=O)C3C(C2=O)C(C(=O)c2ccc(Cl)cc2)N2CCCC32)cc1 (stereo unspecified) -2.69%
COc1ccc(CCCc2n[nH]c(=S)n2C)cc1C 0.479%
CCOc1ccc(NC(=O)CSc2nnc(C34CC5CC(CC(C5)C3)C4)n2C)cc1 -1.31%
CCN(CC)CCNC(=O)CN1C(=O)COc2ccc(S(=O)(=O)N3CCOCC3)cc21 -0.09%
Cc1ccc(Cl)cc1N1CCN(C(=O)c2ccc3nc[nH]c3c2)CC1 -3.39%
CCOc1ccc(NC(=O)CSc2nc3ccccc3c(=O)n2CCCC(=O)N2CCCC2)cc1 2.25%
O=C(O)CN1C(=O)/C(=C/c2ccc(SCc3ccccc3)o2)SC1=S -15.1%
O=C1Cc2ccccc2C(=O)N1c1ccccc1 -4.05%
Clc1ccc(C2=CSC3=Nc4cccc5cccc(c45)N23)cc1 -5.57%
CN1/C(=N\O)c2cccc3cccc1c23 -5.13%
Cc1nn(CC(=O)Nc2nnc(C(C)C)s2)c(=O)c2ccccc12 -0.421%
Cc1cccc(Nc2nnc(-c3ccc(N4CCOCC4)c([N+](=O)[O-])c3)c3ccccc23)c1 -5.02%
CC(C)(C)c1[nH]nc2c1C(c1ccoc1)C(C#N)=C(N)O2 (stereo unspecified) -2.96%
Fc1ccc(CNc2nc(-c3cccnc3)nc3ccccc23)cc1 -0.605%
COC1=CC(=O)C(OC)=C(OC)C1=O -6.67%
N#CCC(=O)c1sccc1-n1cccc1 -6.36%
CNC(=O)c1ccc(-c2cc(C(F)(F)F)nn2C)s1 -2.74%
Cc1[nH]n(-c2ccccc2)c(=O)c1C(c1ccc(C(=O)O)cc1)c1c(C)[nH]n(-c2ccccc2)c1=O -3.87%
O=C(O)c1ccc2c(c1)C(=O)N(c1cccc(C(=O)/C=C/c3ccccc3)c1)C2=O -5.38%
Cc1ccnc(-n2c(CCN3C(=O)c4ccccc4C3=O)nc3ccccc3c2=O)c1 1.68%
CC1CCCCN1C(=O)CCNC(=O)Cn1cnc2ccccc2c1=O (stereo unspecified) -0.925%
CCN(CC)C(=O)C1CCCN(Cc2ccc(OC)c(C)c2C)C1 (stereo unspecified) -1.29%
Cc1cc2nn(-c3cccc4ccccc34)nc2cc1NC(=O)c1cccs1 -2.36%
